According to PubChem BioAssay AID602410 (Johns Hopkins Ion Channel Center, 2012):
About 2,800 (0.82%) of roughly 340,000 compounds were called active.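 Rule for the calls: active = B-score under library mean minus 4 SD, starting fluorescence ratio at most library mean plus 5 SD; inactive = the rest.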 This excerpt belongs to a sample that is enriched for actives.

Biological target: Potassium channel subfamily K member 3 (Homo sapiens) (UniProt O14649)
Assay: blockers of TASK1 two-pore potassium channel – CHO cells, FluxOR thallium flux, B-score, primary screen (AID 602410);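 for B-score: more negative B-score means stronger inhibition of thallium flux through KCNK3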
Conditions: CHO-KCNK3 thallium flux, FluxOR fluorescence, at 10 µM; active compounds read low

Sequence of Potassium channel subfamily K member 3 (Homo sapiens) (O14649 whole entry, looked up): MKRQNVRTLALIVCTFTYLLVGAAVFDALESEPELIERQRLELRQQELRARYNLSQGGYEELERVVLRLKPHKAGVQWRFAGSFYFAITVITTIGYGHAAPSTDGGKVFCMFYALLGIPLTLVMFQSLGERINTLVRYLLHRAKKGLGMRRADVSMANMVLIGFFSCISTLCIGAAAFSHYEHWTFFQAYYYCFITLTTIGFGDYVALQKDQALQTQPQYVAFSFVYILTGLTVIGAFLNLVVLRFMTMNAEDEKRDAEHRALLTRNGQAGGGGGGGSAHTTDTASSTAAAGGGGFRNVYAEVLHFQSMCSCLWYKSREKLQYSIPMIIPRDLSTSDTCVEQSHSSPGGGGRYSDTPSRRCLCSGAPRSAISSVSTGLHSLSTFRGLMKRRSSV

SMILES	B-score
Cc1ccc(OCCOc2cccc(/C=N/NC(N)=O)c2)cc1	inactive
CCC(CC)C(=O)Nc1cc(C(=O)OC)cc(C(=O)OC)c1	inactive
FC(F)(F)c1cccc(NC(=S)Nc2cccc(Cl)c2)c1	-10.9 (active)
CC(=O)c1ccccc1OCc1ccc(C(=O)c2ccccc2)cc1	-15.7 (active)
N#Cc1c(NC(=O)CCCN2C(=O)c3ccccc3C2=O)oc(-c2ccccc2)c1-c1ccccc1	inactive
N[C@@H](Cc1ccccc1)C(=O)N1CCC(C(=O)NCC(=O)Nc2ccc(F)cc2)CC1	inactive
CCOC(=O)N1CCN(Cc2nc3cc(NC(=O)CC)ccc3n2CC)CC1	inactive
COc1ccc(CNC(=O)CNC(=O)c2sc3ccccc3c2Cl)cc1OC	inactive
Cc1cc(F)ccc1S(=O)(=O)Nc1ccc(C(=O)N(C)Cc2ccco2)cc1	inactive
CCc1cc(C(c2ccccc2OC)N2CCOCC2)c(NC(=O)c2ccccc2)s1 (centres undefined)	-8.97 (active)
CCN(CC)C(=O)CN(c1cccc(OC)c1)S(=O)(=O)c1ccc(C)cc1	inactive
COC(=O)c1ccc(CNC(=O)C2CCC(=O)N(Cc3ccccn3)C2)cc1 (centres undefined)	inactive
O=C(OCCOCn1cc(Br)c(=O)[nH]c1=O)c1ccccc1	inactive
CCNC(=O)CC1C(=O)N(c2ccc(OC)cc2)C(=S)N1CCc1ccncc1 (centres undefined)	inactive
CC(C)c1ccc(OCC(O)Cn2cnc3ccccc32)cc1 (centres undefined)	inactive
Cc1ccc(OCC(=O)c2cc(C)n(Cc3ccco3)c2C)c([N+](=O)[O-])n1	inactive
Nc1nnc2c(C(F)(F)F)nc3ccccc3n12	inactive
Cc1cccc(N=C2NC(=O)CS2)c1C	inactive
CCOc1ccc(CN(Cc2ccco2)S(=O)(=O)c2ccc(-n3cnnn3)c(OC)c2)cc1	inactive
COc1ccccc1N1CCN(/N=C/c2ccc(O)cc2O)CC1	inactive
COc1ccc(CC(NC(C)=O)C(=O)N2CCN(C(=O)Nc3cccc(Cl)c3)CC2)cc1OC (centres undefined)	inactive
O=C(O)c1ccccc1C(=O)NC1=NN(c2ccccc2)CC1	inactive

SMILES	B-score
O=C(COC(=O)Cc1ccccc1F)NCCc1ccccc1	inactive
Cc1cc(C)nc(-n2nc(C)cc2NC(=O)c2ccc(F)cc2F)n1	inactive
COc1cccc(COc2ccc(N(C)S(=O)(=O)c3ccccc3)cc2)c1	-13.2 (active)
CCOC(=O)N1CCN(Cc2nc(Cc3cccc(C(F)(F)F)c3)no2)CC1	inactive
CCOC(=O)c1cc(=O)c2ccc(OCc3ccccc3)cc2o1	inactive
CCOc1ccccc1Oc1cn[nH]c1-c1ccc(OC)cc1O	-8.87 (active)
COc1nc(NCc2ccc(Cl)cc2)nc(OC)n1	inactive
COc1cccc(CN(C)CC(=O)Nc2ccccc2C(=O)Nc2ccccc2)c1	inactive
CCN1CCN(c2c(Cl)cccc2NC(=O)c2ccc(Br)o2)CC1	inactive
CCC(C)(C)NC(=O)C(c1ccc(O)cc1)N(Cc1ccco1)C(=O)CCC(=O)Nc1ccccn1 (centres undefined)	inactive
O=C(CNC(=O)c1ccc(Br)o1)Nc1ccccc1	inactive
Cc1ccc(S(=O)(=O)N2C[C@@H]3CCCC[C@@H]3[C@@H](C)[C@H]2c2cn(Cc3ccccc3)c3ccc(F)cc23)cc1	inactive
C=CCN(N=Nc1cccc([N+](=O)[O-])c1)c1cccc([N+](=O)[O-])c1	-9.23 (active)
COc1cccc(-c2nn(C)c3sc(C(=O)N4CCN(c5ccccc5)CC4)cc23)c1	inactive
COc1ccc(-c2cc(C(=O)N(C)Cc3ccc(OC)c(OC)c3OC)c3ccccc3n2)cc1OC	inactive
C=CCNC(=O)c1ccccc1NC(=O)c1ccc(Cl)c(S(=O)(=O)Nc2cccc(C)c2C)c1	inactive
CCc1cc(-c2n[nH]c(=S)n2CC(C)C)cs1	inactive
CCOC(=O)CNC(=O)CSc1ccc2nnc(-c3cccnc3)n2n1	inactive
CC(=O)c1cccc(NC(=O)CN2C(=O)c3cccnc3Oc3ccc(Cl)cc32)c1	inactive
Cc1nc2ccccc2c(=O)n1NC(=O)c1ccc(Cl)c([N+](=O)[O-])c1	inactive
Cc1ccc(C(C)C)cc1OCC(=O)Nc1ccccc1N1CCCC1	inactive
COc1ccc(-c2nn(C)c(=O)c3ccccc23)cc1CNC(=O)C1CCCCC1	inactive

SMILES	B-score
CCCCCC(O)c1cccc(OCc2ccc3ccccc3n2)c1 (centres undefined)	-9.81 (active)
CC1COc2ccccc2N1C(=O)c1cccnc1Cl (centres undefined)	inactive
O=C(C(c1ccccc1)c1ccccc1)N1CCN(CC(O)COc2ccccc2)CC1 (centres undefined)	inactive
O=C(CCl)Nc1ccc(Sc2ccc(NC(=O)CCl)cc2)cc1	inactive
c1ccc(C(c2ccccc2)N2CCN(Cc3nnnn3C3CCCCC3)CC2)cc1	-10.8 (active)
Cc1ccc(NC(=S)N2CCCC(c3ccccc3)=N2)cc1	-8.89 (active)
Cc1ccc(C(CNC(=O)Nc2ccccc2)N2CCN(C)CC2)cc1 (centres undefined)	inactive
CC(=O)Nc1cccc(OCC(=O)/C=C2\N(C)c3ccccc3C2(C)C)c1	-8.91 (active)
CC1CC(C)CN(C(=O)CSc2ccsc2[N+](=O)[O-])C1 (centres undefined)	inactive
C[n+]1ccccc1C1CCCC/C1=N\Nc1ccc([N+](=O)[O-])cc1[N+](=O)[O-] (centres undefined)	inactive
C=CCn1c(SCc2cc(C(=O)OC)c(C)o2)nnc1-c1ccncc1	inactive
CC(Sc1nc2ccccc2c(=O)n1Cc1ccco1)C(=O)c1ccccc1 (centres undefined)	-8.93 (active)
O=c1c(-c2ccc3c(c2)OCCO3)c(C(F)(F)F)oc2cc(O)cc(O)c12	inactive
CC(Nc1nc(N2CCCC2)nc2ccccc12)c1ccccc1 (centres undefined)	inactive
Cc1ccc(NC(=O)COC(=O)CNC(=O)c2ccc(Cl)cc2Cl)cc1S(=O)(=O)N1CCOCC1	-10.7 (active)
Cc1ccc(CS(=O)(=O)CCC(=O)NC2CC2)cc1	inactive
COc1ccc(OC)c(C(c2nnnn2C(C)(C)C)N2CCc3ccccc3C2)c1 (centres undefined)	inactive
O=C(c1ccccc1F)N(Cc1ccccc1)Cc1ccccc1	inactive
Cc1csc2nc(O)c(C(=O)NCCN3CCOCC3)c(=O)n12	inactive
CCCc1cc(=O)[nH]c(SCC(=O)N2CCN(S(=O)(=O)c3ccc(C)cc3C)CC2)n1	inactive
COc1ccccc1-n1c(=S)[nH]c2c(sc(=S)n2-c2ccc(C)cc2C)c1=O	inactive
Cc1cc(C)cc(OCC(=O)O/N=C(\N)Cc2ccc([N+](=O)[O-])cc2)c1	inactive

SMILES	B-score
COc1ccc(S(=O)(=O)NCCCCOc2ccc(Cl)cc2)cc1	-9.65 (active)
O=C(NCCc1ccccc1)c1ccc2c(c1)N(Cc1ccccc1)CCS2	-11.6 (active)
CCCCC(=O)Nc1ccccc1N1CCN(c2ccc(F)cc2)CC1	-9.06 (active)
CC1(C)CC(N2CCN(C(c3ccccc3)c3ccccc3)CC2)=CC(=[N+]2CCCCC2)C1	-8.86 (active)
c1ccc(CCn2nnnc2CN2CCN(C3CCCC3)CC2)cc1	inactive
Cc1ccccc1NC(=O)CSc1nc2ccc(Nc3nc(N4CCOCC4)nc(N4CCOCC4)n3)cc2s1	inactive
N#Cc1nc(Cc2cccc3ccccc23)oc1NCc1ccc2c(c1)OCO2	-13.5 (active)
Cn1c(=O)c2sccc2n(Cc2ccc(Br)cc2)c1=O	inactive
COc1ccc(-c2nc(CCNC(=O)c3ccc(Br)o3)cs2)cc1	-10.2 (active)
Cc1ccccc1C(OCC(O)CN1CCCCC1CCO)c1ccccc1 (centres undefined)	inactive
CC(NC(=O)Cn1cc(C(F)(F)F)cc(Cl)c1=O)c1ccccc1 (centres undefined)	inactive
CCOc1ccc(NS(=O)(=O)c2cc(C)c(C)cc2C)cc1	inactive
COC(=O)c1cc(C)sc1NC(=O)CC1Nc2ccccc2NC1=O (centres undefined)	inactive
COC(=O)c1ccc(CN2C(=O)NC(c3ccccc3)(c3ccccc3)C2=O)o1	inactive
O=C(CS(=O)(=O)Cc1ccccc1)Nc1cccnc1	inactive
O=C1c2ccccc2C(Nc2ccc3c(c2)OCCO3)N1Cc1ccco1 (centres undefined)	inactive
CC(=O)c1c(C)[nH]c(C(=O)Nc2cc(S(=O)(=O)N(C)C)ccc2C)c1C	inactive
CCc1nnc(NC(=O)c2cccc(S(=O)(=O)N(C)c3ccc(OC)cc3)c2)s1	inactive
CCC(C(=O)NCCC(C)C)N(Cc1ccccc1Cl)C(=O)c1snc(C(N)=O)c1N (centres undefined)	inactive
O=c1oc2c(CN3CCCCC3)c(O)ccc2c2c1CCCCC2	inactive
CC1(C)CC(=O)C/C(=N\NC(=O)c2cccs2)C1	inactive
Cc1c(NS(=O)(=O)c2ccc(NC3CCCC3)c([N+](=O)[O-])c2)c(=O)n(-c2ccccc2)n1C	inactive

SMILES	B-score
O=Cc1c(Cl)cccc1Cl	inactive
CSc1cccc(NC(=O)C2CCCN2S(=O)(=O)c2ccc3c(c2)CCC(=O)N3)c1 (centres undefined)	inactive
COc1cccc(C(=O)Nc2cc3c(cc2Br)OCCCO3)c1	inactive
CC(C)(C)n1nnnc1C(c1cccs1)N(Cc1cccnc1)CC1CCCO1 (centres undefined)	inactive
COc1cccc(CN(C)CC(O)COC(c2ccccc2)c2ccccc2C)c1 (centres undefined)	-12.7 (active)
COc1cccc(COC(=O)C2CCN(S(=O)(=O)c3ccc(Cl)cc3)CC2)c1OC	inactive
NC(=O)C1CCN(C(=O)CC2C(=O)NCCN2Cc2cccc(Oc3ccccc3)c2)CC1 (centres undefined)	inactive
CC(C)(C)N1CC(c2nc3ccccc3n2Cc2ccc(F)cc2)CC1=O (centres undefined)	inactive
C=CCOc1cccc(C2C(C(=O)c3ccc(C)o3)=C(O)C(=O)N2c2nnc(C)s2)c1 (centres undefined)	inactive
O=C(Cn1cc(C(=O)c2cccs2)c2ccccc21)NCc1cccs1	-13.4 (active)
CC(C)Nc1nnc(SCC(=O)/C=C2\N(C)c3ccccc3C2(C)C)s1	inactive
O=C(NN=C1CCC(=NNC(=O)c2cccnc2)CC1)c1cccnc1	inactive
CC(Oc1cccc(NC(=O)c2cccs2)c1)C(=O)c1ccccc1 (centres undefined)	-11.3 (active)
C=CCN1CN(S(=O)(=O)c2ccc(OC)cc2)c2nc3ccccc3nc21	inactive
Clc1ccc(-c2cc(C3CCNCC3)[nH]n2)c(Cl)c1	inactive
COC(=O)[C@@H]1CC(O)CN1C(=O)C12CC3CC(CC(C3)C1)C2 (some centres undefined)	inactive
C=CCNC(=O)C1CC2c3ccccc3C1c1ccccc12 (centres undefined)	inactive
Cc1cc(C)c(C#N)c(SCc2ccccc2C(=O)O)n1	inactive
Cc1ccc(C(=O)NNC(=O)CSc2nnc3ccccn23)cc1	inactive
CCCCCCCC(=O)NC(Nc1ccccc1OC)C(Cl)(Cl)Cl (centres undefined)	inactive
CCOCc1c(C(=O)N2CCN(Cc3ccc(Br)s3)CC2)oc2ccccc12	inactive
